Publication PMC7819943, “Rice protein-binding microarrays: a tool to detect cis-acting elements near promoter regions in rice”
Over roughly 68,000 sequences, “fluorescence intensity (a.u.)” has its median near 9,100; the highest 2% begin near 16,000. This is one part of a sample in which the highest values are shown more often than they occur.

Target: OsWRKY34 (Oryza sativa, UniProt Q0JBA9 1-250)
Experiment: protein-binding microarray (RPBM); PBS, 2% BSA, 51.3 ng/ul salmon testes DNA, 50 uM zinc acetate, 200 nM TF, 25 C, 1 h; high values mean tight binding
Conditions: protein: recombinant; tags: N-terminal polyhistidine and DsRed monomer fusion (pET32a); label: CyDye5-dUTP incorporated in the synthesized complementary strand; 3' TTTTT single-stranded linker to array surface; dsDNA, one strand shown
Summary of the method: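 Binding signal is defined as the fluorescence intensity of each feature in arbitrary units, read on an Axon 4000B scanner. Transcription factors with N-terminal polyhistidine and DsRed fusions came from E. coli BL21-CodonPlus and were purified on Ni–NTA. They were incubated at 200 nM for 1 h at 25 °C on a custom Agilent array that had been made double-stranded with Cy5-dUTP, with 50 µM zinc acetate present, and the array was washed.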

Chain of OsWRKY34 (Q0JBA9 entry or part of it): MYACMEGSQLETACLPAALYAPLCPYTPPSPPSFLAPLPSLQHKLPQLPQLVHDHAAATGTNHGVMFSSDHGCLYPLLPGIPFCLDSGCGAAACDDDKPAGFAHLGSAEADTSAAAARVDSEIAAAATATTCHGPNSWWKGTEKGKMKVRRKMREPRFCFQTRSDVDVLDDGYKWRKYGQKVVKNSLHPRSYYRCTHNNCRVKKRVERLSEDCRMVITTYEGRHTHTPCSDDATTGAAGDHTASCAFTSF

Sequence | binding signal
TTGGGTGGGATTTAAACAGGGTATTAGTGGATAATGATGTCGGAGTCACCTAGTGCAG | 9570 fluorescence intensity (a.u.)
TTTGTTCTCTTTTATATGTAACACTTGCATATTTACCTTCCGGAGTCACCTAGTGCAG | 8980 fluorescence intensity (a.u.)
GGTCTGGTTTTCCGTGTGTGCACGGTCGGGGTGCGCGTGGCGGAGTCACCTAGTGCAG | 14300 fluorescence intensity (a.u.)
GTTTGTGTTCTTGGATTGGGTTGGGTTGGGTTGGTGAGGTCGGAGTCACCTAGTGCAG | 17600 fluorescence intensity (a.u.)
CTTAGCTCGTATGTAGACTTTTGATGGCTTAATCCTATTTCGGAGTCACCTAGTGCAG | 8550 fluorescence intensity (a.u.)
CTAGGAGGAGGATTAGTTCTTGCGCATCGCTTCTGAGCTCCGGAGTCACCTAGTGCAG | 8200 fluorescence intensity (a.u.)
TATGCCTATCTGAATTGGTTACTGTTCGTTTTTCCACTTACGGAGTCACCTAGTGCAG | 10800 fluorescence intensity (a.u.)
CCTTTTGGACGTACGTCGATAGTTGGGTAAATATGAAAAACGGAGTCACCTAGTGCAG | 11400 fluorescence intensity (a.u.)
TTGTTAATGCTAATTTTATCAACATGTGCTTTTCTTTTTACGGAGTCACCTAGTGCAG | 9500 fluorescence intensity (a.u.)
GAACTTTTCCTGGATGGTGATCCTTCTTTTGGCCTTCTTTCGGAGTCACCTAGTGCAG | 10500 fluorescence intensity (a.u.)
GGGGCGTCCCGGGAGGGGAGGGAGATGGGGAGGGAGCGGACGGAGTCACCTAGTGCAG | 16800 fluorescence intensity (a.u.)
CGTTGACTTTTTAGTACGTGTTTGACCATTCGTCTTATTCCGGAGTCACCTAGTGCAG | 30200 fluorescence intensity (a.u.)
GCCCCAACCTCGTCGCTACCCGCGAGCCTCGGCTTATCGACGGAGTCACCTAGTGCAG | 65100 fluorescence intensity (a.u.)
GGCGCCGCCGTCGTCCTGCTGCTTCCGCCGCCGCGTCTTCCGGAGTCACCTAGTGCAG | 11000 fluorescence intensity (a.u.)
ATGAGTTCCCAACCGCCACTTACATTAAGTACCACACTCCCGGAGTCACCTAGTGCAG | 8660 fluorescence intensity (a.u.)
TCCTTGCTCCATCAGTATTACACCACCCAACACAAGCTCACGGAGTCACCTAGTGCAG | 8870 fluorescence intensity (a.u.)
CCCTCCGTTTCAAAATGTTTGACACCGTTGACTTTTTAGCCGGAGTCACCTAGTGCAG | 28700 fluorescence intensity (a.u.)
TATGACGTCGTTGACTTTTTAACCAACGTTTGACCATCGTCGGAGTCACCTAGTGCAG | 32900 fluorescence intensity (a.u.)
CGTCTCGTGTCTTCTCGTCTCGACCCATCCATCCATCCCACGGAGTCACCTAGTGCAG | 8570 fluorescence intensity (a.u.)
ATGTCATGTCATGTCGCATATCTCCCATGTCTTGGCACGACGGAGTCACCTAGTGCAG | 9540 fluorescence intensity (a.u.)
GCCTATCCACAACATCGTCGCAGGCCTTCTTTTTCCCTCGCGGAGTCACCTAGTGCAG | 8320 fluorescence intensity (a.u.)
CAGCTCGAGCTGTTTGCTTGTGGGGTTCTTGTTTTTCTTTCGGAGTCACCTAGTGCAG | 8020 fluorescence intensity (a.u.)
CTCCATATTTTAATGTATGCCGCCGTTGACTTTTTGTTTACGGAGTCACCTAGTGCAG | 20200 fluorescence intensity (a.u.)
GCGGCGGTGGTTAGGGTTTGGGGCTCGTCGGCGTCGGCGACGGAGTCACCTAGTGCAG | 10900 fluorescence intensity (a.u.)

Sequence | binding signal
CCATTTGTCCACCACCACCTCCACCACCTGACACGTCGTCCGGAGTCACCTAGTGCAG | 8050 fluorescence intensity (a.u.)
AGCCATCCGGCCGCGGCCCGTCACAGGTAACTAGTCATTTCGGAGTCACCTAGTGCAG | 9260 fluorescence intensity (a.u.)
ACTGTCGTGCCACAGTGGACGTGTGCGGCAGGTGAAGCACCGGAGTCACCTAGTGCAG | 49100 fluorescence intensity (a.u.)
ACACACTACTACTACTCTTCTCCCTCTCCATCTCTTCCCTCGGAGTCACCTAGTGCAG | 8320 fluorescence intensity (a.u.)
CCCATGTTTTTTTTTCATATTTTGCAATCTTCGGTTTAAACGGAGTCACCTAGTGCAG | 8520 fluorescence intensity (a.u.)
GTAAATCCGCTCCAATTGACTCTACCAACCCACCCGTGCTCGGAGTCACCTAGTGCAG | 9420 fluorescence intensity (a.u.)
TCTTGATTTTTGCATTAGTAGTAGTTGCGTCTTATATTTTCGGAGTCACCTAGTGCAG | 12100 fluorescence intensity (a.u.)
TCAGTGTTGAGTAGGGTTGGCAGGCGAGCACGCAGTAATGCGGAGTCACCTAGTGCAG | 8190 fluorescence intensity (a.u.)
TCTGTATTAGCGTTCGGTTGTTTTATTTGACTTTCCAAATCGGAGTCACCTAGTGCAG | 8360 fluorescence intensity (a.u.)
TTCTGTTTGGGTTTTGATTTGTTTCGGTTTGGCTGTTCTTCGGAGTCACCTAGTGCAG | 10600 fluorescence intensity (a.u.)
TTTGACACCGTTGACTTTTTTAAACATGTTTAACTGTTCGCGGAGTCACCTAGTGCAG | 33900 fluorescence intensity (a.u.)
ACGATCAGTGTCATCACAGGGCGGCGGGGTTCCTATCCATCGGAGTCACCTAGTGCAG | 13200 fluorescence intensity (a.u.)
TAGACTTTTTCTCACATGTTTGACCATTCGTCTTATTCAACGGAGTCACCTAGTGCAG | 11700 fluorescence intensity (a.u.)
CACTCTCTCTCGCTGTCTTTCTCTCCTTCCATTTCATTTCCGGAGTCACCTAGTGCAG | 8250 fluorescence intensity (a.u.)
TTGACCTTTTTAAAACATTTTTGACCGTTCGTCTTATTCACGGAGTCACCTAGTGCAG | 10600 fluorescence intensity (a.u.)
CACTTCTATTGGTTCTTTGTCTGGGAGTAGCAGCATAAGTCGGAGTCACCTAGTGCAG | 8540 fluorescence intensity (a.u.)
TCTTCTCACTCTAATCAAATCTCTCTCTCTCTCTCTCTCTCGGAGTCACCTAGTGCAG | 8280 fluorescence intensity (a.u.)
ATATTTTCCGCCTACCCTGTACGCACGTTTATATACACAACGGAGTCACCTAGTGCAG | 9400 fluorescence intensity (a.u.)
TATTGTTTAGTTGGGAAAAAAATTTGGGGTTGGTTGTCACCGGAGTCACCTAGTGCAG | 10400 fluorescence intensity (a.u.)
GGGGTGGAATTGTGTTGGGTTTCTTTGGTTGAGGAGAGAGCGGAGTCACCTAGTGCAG | 16000 fluorescence intensity (a.u.)
CTTTTCTTTTCAATTTTTTGAGCGTTGACCATACTTAAATCGGAGTCACCTAGTGCAG | 14800 fluorescence intensity (a.u.)
TGACGCCGTTGACTTTTTCTTACATGTTTGACCATTCGTCCGGAGTCACCTAGTGCAG | 36700 fluorescence intensity (a.u.)
TATTTTTGACCAGAGGGAGGGTTTTTTTTTTTTTGAGAGACGGAGTCACCTAGTGCAG | 10300 fluorescence intensity (a.u.)
